Holding throughout (set-up): scale not given: direction of the effect not stated beside the values
Test [1] deals with Protein translocase subunit SecA (Escherichia coli (strain K12)) (UniProt P10408). Nature of the test: Assay to Identify E. coli SecA ATPase Inhibitors. The note with it: 30 µM. The class given is functional.
For test [2], the target named is T1, Ubiquitin-activating enzyme e1, putative (Leishmania donovani (strain BPK282A1)) (UniProt E9BSI1).
T1 sequence (whole entry): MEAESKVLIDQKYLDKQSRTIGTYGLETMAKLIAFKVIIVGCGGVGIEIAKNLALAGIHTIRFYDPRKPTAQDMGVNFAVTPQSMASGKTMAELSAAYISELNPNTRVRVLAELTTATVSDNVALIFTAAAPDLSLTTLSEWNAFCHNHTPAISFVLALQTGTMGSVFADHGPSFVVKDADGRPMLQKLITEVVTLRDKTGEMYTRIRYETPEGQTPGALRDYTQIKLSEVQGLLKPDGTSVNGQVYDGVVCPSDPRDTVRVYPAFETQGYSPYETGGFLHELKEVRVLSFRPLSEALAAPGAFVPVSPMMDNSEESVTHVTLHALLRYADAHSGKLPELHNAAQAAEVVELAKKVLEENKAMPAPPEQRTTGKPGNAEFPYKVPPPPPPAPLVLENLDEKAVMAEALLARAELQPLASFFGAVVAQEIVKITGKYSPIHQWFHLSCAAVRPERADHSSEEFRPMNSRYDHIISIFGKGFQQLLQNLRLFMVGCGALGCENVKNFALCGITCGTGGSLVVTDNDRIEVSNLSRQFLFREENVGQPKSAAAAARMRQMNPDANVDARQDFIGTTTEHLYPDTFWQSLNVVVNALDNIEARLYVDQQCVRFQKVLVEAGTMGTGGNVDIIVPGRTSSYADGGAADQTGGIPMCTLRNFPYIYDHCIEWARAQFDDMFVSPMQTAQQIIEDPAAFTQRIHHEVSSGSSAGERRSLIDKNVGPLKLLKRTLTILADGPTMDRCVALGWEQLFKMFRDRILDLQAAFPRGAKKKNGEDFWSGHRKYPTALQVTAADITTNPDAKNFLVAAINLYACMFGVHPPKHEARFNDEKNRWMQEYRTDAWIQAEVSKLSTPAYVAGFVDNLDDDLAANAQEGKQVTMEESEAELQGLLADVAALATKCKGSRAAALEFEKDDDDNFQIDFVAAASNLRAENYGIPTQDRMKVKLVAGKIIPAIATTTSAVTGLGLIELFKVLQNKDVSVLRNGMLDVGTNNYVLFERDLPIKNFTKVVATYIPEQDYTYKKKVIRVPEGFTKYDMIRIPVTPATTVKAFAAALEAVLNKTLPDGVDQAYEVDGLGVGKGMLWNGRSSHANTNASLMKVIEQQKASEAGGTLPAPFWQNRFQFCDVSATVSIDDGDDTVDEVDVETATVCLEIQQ
The experiment in a line: Leishmania donovani Ubiquitin Activating Enzyme (LdE1). It counts as functional. Particulars: 30 µM.

For test [3], the target named is AMP-activated protein kinase, AMPK (Homo sapiens) (UniProt P54646+O43741+P54619+Q9UGJ0+Q9Y478+Q13131+Q9UGI9). The experiment in a line: AMP-dependent Kinase enzyme assay. An in vitro enzyme assay that detects ADP turnover that is directly proportional to AMPK activity. This uses naive AMPK that is activated during the assay with MK-8722. It counts as functional. The note with it: 30 µM.

The target of test [4] is Sialic acid-binding Ig-like lectin 9 (Homo sapiens) (UniProt Q9Y336). The experiment in a line: Hs-Siglec9 ALPHAscreen SOP 20170721. Particulars: 10 µM. Background: Alpha assays give light when donor and acceptor beads are brought close together.
In the next test the test system is Trypanosoma cruzi. Nature of the test: Trypanosoma cruzi phosphomannomutase and mannose-1-phosphate guanylyltransferase assay. The class given is functional. The note with it: 10 µM.
In test [5] the target is T2, Arginase-2, mitochondrial (Homo sapiens) (UniProt P78540).
T2 sequence (whole entry): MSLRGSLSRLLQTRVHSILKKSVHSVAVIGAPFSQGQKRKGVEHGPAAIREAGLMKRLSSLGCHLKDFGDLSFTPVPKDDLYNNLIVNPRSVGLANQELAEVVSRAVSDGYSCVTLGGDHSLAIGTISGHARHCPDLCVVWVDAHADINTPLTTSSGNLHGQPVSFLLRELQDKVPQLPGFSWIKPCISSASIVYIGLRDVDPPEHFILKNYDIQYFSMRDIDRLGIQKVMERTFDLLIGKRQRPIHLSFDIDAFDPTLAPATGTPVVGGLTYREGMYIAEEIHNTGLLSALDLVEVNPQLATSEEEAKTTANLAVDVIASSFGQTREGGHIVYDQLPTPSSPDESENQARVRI
Nature of the test: in vitro enzyme assay to detect the production of urea directly proportional to the activity of Arginase II. Also: in the data most compounds retested in dose-response had high values. It counts as functional. Particulars: 33.3 µM.

Test [6] addresses T3, Proteasome subunit beta (Trypanosoma cruzi) (UniProt O96673).
T3 sequence (whole entry): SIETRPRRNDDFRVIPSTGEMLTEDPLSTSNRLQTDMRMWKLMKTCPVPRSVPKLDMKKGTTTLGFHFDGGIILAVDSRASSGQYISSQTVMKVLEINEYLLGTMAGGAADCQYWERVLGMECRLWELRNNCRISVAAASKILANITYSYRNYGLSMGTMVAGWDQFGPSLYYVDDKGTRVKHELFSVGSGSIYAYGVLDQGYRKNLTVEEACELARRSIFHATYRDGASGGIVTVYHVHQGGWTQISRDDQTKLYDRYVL
Nature of the test: Trypanosoma cruzi proteasome chymotrypsin-like activity (TcProtChymo) assay. Also: in the data most compounds retested in dose-response had high values. It counts as functional. Particulars: 9.37 µM.

The species named for the next test is Homo sapiens. Nature of the test: To identify inhibition of the IFN signalling (Jak-Stat) pathway via expression of an eGFP reporter gene under the control of an IFN-stimulated response element (ISRE) containing MxA promoter. The class given is functional. Particulars: 30 µM. (Reporter assays use an easily measured gene product as a stand-in for the process of interest.)

Test [7] has as its target T4, Tyrosyl-tRNA synthetase, putative (Trypanosoma cruzi (strain CL Brener)) (UniProt Q4DSP6).
T4 sequence (whole entry): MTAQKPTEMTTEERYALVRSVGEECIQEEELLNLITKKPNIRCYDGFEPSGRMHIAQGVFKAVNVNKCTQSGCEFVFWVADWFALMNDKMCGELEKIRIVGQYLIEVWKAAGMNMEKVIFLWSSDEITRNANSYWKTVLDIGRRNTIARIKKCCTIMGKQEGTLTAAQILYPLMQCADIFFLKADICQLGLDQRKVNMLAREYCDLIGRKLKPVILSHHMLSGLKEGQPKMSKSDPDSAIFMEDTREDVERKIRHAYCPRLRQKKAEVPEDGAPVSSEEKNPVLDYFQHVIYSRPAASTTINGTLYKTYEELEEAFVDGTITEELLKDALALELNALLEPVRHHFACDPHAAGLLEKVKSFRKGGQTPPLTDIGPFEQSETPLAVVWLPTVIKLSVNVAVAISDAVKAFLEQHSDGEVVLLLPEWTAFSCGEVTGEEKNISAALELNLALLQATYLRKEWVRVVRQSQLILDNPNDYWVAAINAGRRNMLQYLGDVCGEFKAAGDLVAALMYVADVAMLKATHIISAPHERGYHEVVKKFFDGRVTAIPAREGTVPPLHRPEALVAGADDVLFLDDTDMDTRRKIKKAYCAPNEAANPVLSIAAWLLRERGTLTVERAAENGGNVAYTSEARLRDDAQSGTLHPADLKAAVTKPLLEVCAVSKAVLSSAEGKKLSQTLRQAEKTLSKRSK
Nature of the test: Trypanosoma cruzi tyrosyl tRNA synthetase (TcYRS) _High Tyrosine SOP. Also: in the data most compounds retested in dose-response had high values. It counts as functional. Particulars: 30 µM.

For test [8], the target named is T4, Tyrosyl-tRNA synthetase, putative (Trypanosoma cruzi (strain CL Brener)). The experiment in a line: Trypanosoma cruzi tyrosyl tRNA synthetase (TcYRS) SOP. Particulars: 30 µM. It counts as functional.
The target in test [9] is Chromo domain-containing protein 1 (Saccharomyces cerevisiae (strain ATCC 204508 / S288c) (Baker's yeast)) (UniProt P32657). The experiment in a line: ScCHD-1 Enzyme Inhibition Assay. Also: in the data most compounds retested in dose-response had high values. Particulars: 30 µM. The class given is functional.

For some of these results: Potency and affinity values are given separately.

Here are results for eight molecules from ChEMBL document CHEMBL3988442, “University of Dundee, Small-Polar-MMV Screening Library” (2021).

Chain of Protein translocase subunit SecA (Escherichia coli (strain K12)) (P10408 whole entry): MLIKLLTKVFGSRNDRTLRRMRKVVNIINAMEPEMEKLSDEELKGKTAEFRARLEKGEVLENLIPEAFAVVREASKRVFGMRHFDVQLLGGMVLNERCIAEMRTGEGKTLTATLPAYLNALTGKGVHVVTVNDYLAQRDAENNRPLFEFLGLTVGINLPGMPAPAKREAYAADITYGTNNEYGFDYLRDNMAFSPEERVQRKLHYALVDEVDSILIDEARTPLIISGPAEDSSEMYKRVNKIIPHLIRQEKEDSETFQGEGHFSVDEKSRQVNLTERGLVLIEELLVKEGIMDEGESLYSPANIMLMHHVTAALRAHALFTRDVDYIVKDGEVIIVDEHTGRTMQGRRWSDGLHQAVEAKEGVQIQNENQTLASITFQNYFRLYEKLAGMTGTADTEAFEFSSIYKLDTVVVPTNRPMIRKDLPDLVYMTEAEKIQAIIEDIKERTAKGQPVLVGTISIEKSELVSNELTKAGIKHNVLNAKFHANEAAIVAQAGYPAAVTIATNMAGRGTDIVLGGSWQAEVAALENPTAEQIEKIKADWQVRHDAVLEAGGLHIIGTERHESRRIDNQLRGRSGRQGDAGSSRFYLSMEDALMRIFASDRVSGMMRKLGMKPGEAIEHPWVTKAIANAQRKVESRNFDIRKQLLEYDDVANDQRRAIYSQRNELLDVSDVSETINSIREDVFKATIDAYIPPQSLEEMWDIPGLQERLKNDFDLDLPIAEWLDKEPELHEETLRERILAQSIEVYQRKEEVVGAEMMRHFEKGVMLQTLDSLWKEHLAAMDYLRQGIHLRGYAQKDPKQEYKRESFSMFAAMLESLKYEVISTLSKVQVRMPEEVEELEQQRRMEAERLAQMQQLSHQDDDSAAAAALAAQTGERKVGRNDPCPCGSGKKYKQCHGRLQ
Chain of Chromo domain-containing protein 1 (Saccharomyces cerevisiae (strain ATCC 204508 / S288c) (Baker's yeast)) (P32657 whole entry, the tested form may be a part): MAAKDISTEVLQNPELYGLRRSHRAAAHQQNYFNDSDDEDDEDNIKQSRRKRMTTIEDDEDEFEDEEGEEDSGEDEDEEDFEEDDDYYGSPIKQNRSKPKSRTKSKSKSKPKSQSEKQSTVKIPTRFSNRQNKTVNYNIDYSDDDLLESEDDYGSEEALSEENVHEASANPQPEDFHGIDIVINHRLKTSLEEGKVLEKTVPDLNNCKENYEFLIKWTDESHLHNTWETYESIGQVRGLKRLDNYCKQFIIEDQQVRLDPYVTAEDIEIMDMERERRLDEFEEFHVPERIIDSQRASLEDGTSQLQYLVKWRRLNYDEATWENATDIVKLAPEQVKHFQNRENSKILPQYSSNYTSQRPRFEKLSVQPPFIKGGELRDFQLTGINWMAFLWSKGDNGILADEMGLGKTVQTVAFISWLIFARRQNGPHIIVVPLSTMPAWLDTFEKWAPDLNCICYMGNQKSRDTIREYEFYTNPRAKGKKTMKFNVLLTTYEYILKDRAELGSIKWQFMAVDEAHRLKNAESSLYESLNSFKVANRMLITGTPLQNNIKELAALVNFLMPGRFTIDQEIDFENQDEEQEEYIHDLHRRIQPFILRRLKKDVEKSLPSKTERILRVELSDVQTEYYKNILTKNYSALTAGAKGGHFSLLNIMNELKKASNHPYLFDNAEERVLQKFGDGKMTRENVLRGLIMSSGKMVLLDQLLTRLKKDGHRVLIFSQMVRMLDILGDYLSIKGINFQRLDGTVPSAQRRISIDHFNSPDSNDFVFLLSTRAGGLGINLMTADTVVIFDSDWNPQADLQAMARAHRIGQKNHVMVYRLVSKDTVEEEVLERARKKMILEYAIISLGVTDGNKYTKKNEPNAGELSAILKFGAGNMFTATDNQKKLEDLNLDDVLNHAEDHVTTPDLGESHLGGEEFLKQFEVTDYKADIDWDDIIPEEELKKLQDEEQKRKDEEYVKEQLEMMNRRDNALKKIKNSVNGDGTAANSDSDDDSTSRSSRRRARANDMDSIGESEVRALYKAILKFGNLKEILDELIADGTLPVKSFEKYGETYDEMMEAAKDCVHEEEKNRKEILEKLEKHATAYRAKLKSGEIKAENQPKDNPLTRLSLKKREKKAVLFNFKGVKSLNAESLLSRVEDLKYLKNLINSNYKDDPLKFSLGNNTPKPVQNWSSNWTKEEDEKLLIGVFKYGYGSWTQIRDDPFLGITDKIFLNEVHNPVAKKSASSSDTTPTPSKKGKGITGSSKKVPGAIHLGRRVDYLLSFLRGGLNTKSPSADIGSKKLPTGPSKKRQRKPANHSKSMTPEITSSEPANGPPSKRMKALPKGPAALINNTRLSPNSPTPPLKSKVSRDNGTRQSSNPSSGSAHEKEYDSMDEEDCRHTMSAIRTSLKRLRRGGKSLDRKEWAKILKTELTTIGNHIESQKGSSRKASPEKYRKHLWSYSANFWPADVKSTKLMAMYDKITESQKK
Chain of Sialic acid-binding Ig-like lectin 9 (Homo sapiens) (Q9Y336 whole entry): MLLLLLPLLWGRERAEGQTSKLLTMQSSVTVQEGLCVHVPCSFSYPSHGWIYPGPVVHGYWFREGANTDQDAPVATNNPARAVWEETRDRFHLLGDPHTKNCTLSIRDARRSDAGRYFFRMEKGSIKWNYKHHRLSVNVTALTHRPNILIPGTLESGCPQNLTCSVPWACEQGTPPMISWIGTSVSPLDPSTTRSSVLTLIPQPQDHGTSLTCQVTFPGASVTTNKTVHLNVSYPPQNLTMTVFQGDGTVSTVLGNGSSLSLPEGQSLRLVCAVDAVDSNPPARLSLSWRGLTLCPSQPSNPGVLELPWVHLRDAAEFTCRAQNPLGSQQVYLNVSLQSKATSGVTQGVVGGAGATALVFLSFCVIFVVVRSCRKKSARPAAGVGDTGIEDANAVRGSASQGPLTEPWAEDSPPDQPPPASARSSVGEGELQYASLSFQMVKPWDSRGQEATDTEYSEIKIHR

Regarding `CN(C)C(=O)N1CCN(Cc2noc(Cc3ccccc3)n2)CC1`, the Percent Effect was -2.44% in test [1]; 0% in test [2]; -1.46% in [3]; 6.32% in [4]; -0.661% in the test on Trypanosoma cruzi; -2.28% in [5]. Moreover, the Percent Effect in test [6] was -0.409%; in the test listed under Homo sapiens, -0.594%; in [7], 2.46%; in test [8] it was -3.8%; in test [9], -2.99%.

For the molecule `CCc1nc(CCNC(=O)NC2CC2)sc1C`, the Percent Effect was -5.62% in [1]; 0% in test [2]; -1.43% in test [3]; -3.96% in test [4]; 0% in the test with Trypanosoma cruzi; 1.67% in test [5]. Moreover, the Percent Effect is 9.89% in [6]; 5.25% in the test listed under Homo sapiens; 6.93% in test [7]; -1.22% in test [8]; -6.36% in [9].

As for `Cc1cc(C)n(CC2CCCN2CC(=O)NC2CCOCC2)n1` (stereo not drawn), the Percent Effect is -8.59% in [1]; 10.4% in [2]; 1.94% in [3]; 3.84% in [4]; -3.93% with Trypanosoma cruzi; 2.13% in test [5]. Further, the Percent Effect is 3.21% in test [6]; -10% in the test filed under Homo sapiens; 1.94% in [7]; 9.76% in [8]; -3.99% in test [9].

For `CCN1CC(C(=O)NC(C)(C)CC(C)(C)C)CC1=O` (stereo not drawn), the Percent Effect in [1] is -3.13%; in test [2], 10.8%; in test [3], -0.778%; in [4], 22.8%; in the test on Trypanosoma cruzi it was 4.4%; in test [5], 21.1%. In addition, the Percent Effect in [6] is 5.06%; in the test listed under Homo sapiens it was -0.424%; in [7], 5.38%; in test [8], 8.64%; in test [9] it was -10.2%.

Consider `CCNC(=O)NC(=O)CSC(C)c1ccccc1F` (stereo not drawn), for which the Percent Effect in [1] is -2.26%; in [2], 0%; in test [3], -7.52%; in test [4], 16.2%; with Trypanosoma cruzi, 3.8%; in test [5], 16.7%. The Percent Effect in test [6] was 11.3%; in the test filed under Homo sapiens, -1.43%; in test [7] it was 3.83%; in test [8], 25.9%; in [9], -6.89%.

`COc1cccc2c1OCC(NC(=O)NC1CCN(C3CC3)CC1)C2` (stereo not drawn): the Percent Effect is -3.95% in test [1]; 0% in test [2]; 4.77% in [3]; 0.911% in test [4]; 4.77% in the test with Trypanosoma cruzi; 0% in test [5]. The Percent Effect in [6] is 10.6%; in the test listed under Homo sapiens, 3.27%; in [7], 6.38%; in test [8] it was 7.79%; in [9], -0.292%.

As for `CN(Cc1ccccn1)C1COC2(CCN(Cc3nccs3)CC2)C1` (stereo not drawn), the Percent Effect in test [1] is -4.64%; in [2], 21.3%; in [3] it was -8.85%; in test [4], -0.12%; in the test with Trypanosoma cruzi, 1.35%; in [5], -57.5%. In addition, the Percent Effect is 12.8% in [6]; 5.05% in the test listed under Homo sapiens; 5.21% in test [7]; 20% in test [8]; -11.7% in test [9].

`Cc1ccc(CN2CCc3c(C(=O)N(C)C)nn(C)c3C2)s1`: the Percent Effect is -1.04% in test [1]; 8.22% in test [2]; -3.87% in test [3]; 6.86% in test [4]; 5.95% with Trypanosoma cruzi; 0% in test [5]. The Percent Effect in test [6] was 18.6%; in the test listed under Homo sapiens, 6.25%; in test [7], 8.33%; in [8], 11.1%; in test [9], -4.79%.
